Structures can show the parent of a compound that is named as a salt. Values without a mark were called inactive.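 Rule for the calls: for the amine columns active = adjusted P below 0.05 in both replicates with a change the same way and a mean fold change under 0.8 or over 1.25; inactive = the rest.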

This test relates to Klebsiella aerogenes DSM 30053. Briefly: fold change of Putrescine concentration vs plate DMSO controls (fold change (ratio)); higher = more amine produced, active = hit call of the paper (significant change in both replicates, either direction). The conditions noted are these: incubation time: 27 h, anaerobic, 37 °C. The essentials:
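Anaerobic mGAM cultures of four gut bacterial strains were grown at 37 °C for 27 h in 80 µL wells, starting at OD 0.1 before 1:1 dilution. Compounds were at 20 µM final (sweeteners 50 µM). Whole cultures were extracted with cold acetonitrile/methanol containing 0.1% formic acid and centrifuged. Amines were quantified by LC–triple-quadrupole MS (dynamic MRM) against external calibration curves and drift-corrected within batch. Each value is the fold change versus plate DMSO controls, averaged over 2 biological replicates.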
Take `CC(C)COCC(CN(Cc1ccccc1)c1ccccc1)N1CCCC1` (centres undefined) [Bepridil hydrochloride] (20 µM): the “fold change of Putrescine concentration” value is 1.01. Take `C[C@@H]1C[C@H]2[C@@H]3CCC4=CC(=O)C=C[C@]4(C)[C@@]3(Cl)[C@@H](O)C[C@]2(C)[C@@]1(OC(=O)c1ccco1)C(=O)CCl` [Mometasone furoate] (20 µM): the “fold change of Putrescine concentration” value was 1. The figure for `c1ccc(-c2ccc(C(c3ccccc3)n3ccnc3)cc2)cc1` (centres undefined) [Bifonazole] (20 µM) is 1.01; for `Cc1ncc([N+](=O)[O-])n1CC(C)O` (centres undefined) [Secnidazole] (20 µM) it is 1.03.

Turning to `CC(=O)[C@H]1CC[C@H]2[C@@H]3C[C@H](C)C4=CC(=O)CC[C@]4(C)[C@H]3[C@@H](O)C[C@]12C` [Medrysone] (20 µM), the “fold change of Putrescine concentration” value is 1. Next, `Cc1ccc(C(=O)c2ccc(CC(=O)O)n2C)cc1` [Tolmetin sodium salt dihydrate] (20 µM): 1.01; `COCCOC(=O)C1=C(C)NC(C)=C(C(=O)OC(C)C)C1c1cccc([N+](=O)[O-])c1` (centres undefined) [Nimodipine] (20 µM): 0.99.

On to `CCCCCCCCCCCCCCCCCCCCCC(=O)Nc1ccn([C@@H]2O[C@H](CO)[C@@H](O)[C@@H]2O)c(=O)n1` [Enocitabine] (20 µM), for which the “fold change of Putrescine concentration” value was 1.01. Next, `CCN(CCCc1ccccc1)CCCc1ccccc1` [Alverine citrate salt] (20 µM): 1.02.

For `CN(C)CCCC1(c2ccc(F)cc2)OCc2cc(C#N)ccc21` (centres undefined) [Citalopram hydrobromide] (20 µM), the “fold change of Putrescine concentration” value is 1. The figure for `O=C1Nc2ccc(Cl)cc2[C@@](C#CC2CC2)(C(F)(F)F)O1` [Efavirenz] (20 µM) is 0.985; for `O=C1NS(=O)(=O)c2ccccc21` [Saccharin] (50 µM) it is 1.01. For `O=C(O)CCCC[C@@H]1SC[C@@H]2NC(=O)N[C@@H]21` [Biotin] (20 µM), the “fold change of Putrescine concentration” value is 1.02.

As to `CC(C)(C(=O)O)c1ccc(C(O)CCCN2CCC(C(O)(c3ccccc3)c3ccccc3)CC2)cc1` (centres undefined) [Fexofenadine hydrochloride] (20 µM), the “fold change of Putrescine concentration” value is 0.999. With `CC(C)[C@H]1CC[C@H](C(=O)N[C@H](Cc2ccccc2)C(=O)O)CC1` [Nateglinide] (20 µM), the “fold change of Putrescine concentration” value is 1. Take `COc1ccc(CNc2nc(N3CCC[C@H]3CO)ncc2C(=O)NCc2ncccn2)cc1Cl` [Avanafil] (20 µM): the “fold change of Putrescine concentration” value is 1.

As for `C#CCN(C)CCCOc1ccc(Cl)cc1Cl` [Clorgyline hydrochloride] (20 µM), the “fold change of Putrescine concentration” value was 0.984. Next, `Cc1cc(-c2ccccc2)nnc1NCCN1CCOCC1` [Minaprine dihydrochloride] (20 µM): 0.998; `c1ccc(CNc2ncnc3nc[nH]c23)cc1` [Aminopurine, 6-benzyl] (20 µM): 1.02; `COc1cccc(N(C)C(=S)Oc2ccc3c(c2)CCCC3)n1` [Liranaftate] (20 µM): 1.06. Next, `C=CCOc1ccccc1OCC(O)CNC(C)C` (centres undefined) [Oxprenolol hydrochloride] (20 µM): 1.

As to `C[C@@H](O[C@H]1OCCN(Cc2n[nH]c(=O)[nH]2)[C@H]1c1ccc(F)cc1)c1cc(C(F)(F)F)cc(C(F)(F)F)c1` [Aprepitant] (20 µM), the “fold change of Putrescine concentration” value is 1.01. For the molecule `CCOc1ccc(Cc2nccc3cc(OCC)c(OCC)cc23)cc1OCC` [Ethaverine hydrochloride] (20 µM), the “fold change of Putrescine concentration” value was 1.01. Next, `O=C(CCCCC(=O)Nc1c(I)cc(I)c(C(=O)O)c1I)Nc1c(I)cc(I)c(C(=O)O)c1I` [Iodipamide] (20 µM): 1.02; `NC(=O)c1cnccn1` [Pyrazinamide] (20 µM): 1; `CCN(CC)CCOC(=O)c1ccc(N)cc1` [Procaine hydrochloride] (20 µM): 1.03. Next, `CCCCC(CC)CNC(=N)NC(=N)NCCCCCCNC(=N)NC(=N)NCC(CC)CCCC` (centres undefined) [Alexidine dihydrochloride] (20 µM): 1.02; `Cc1onc(-c2ccccc2)c1C(=O)N[C@@H]1C(=O)N2[C@@H]1SC(C)(C)[C@@H]2C(=O)O` [Oxacillin sodium] (20 µM): 0.992. As for `CC(=O)N[C@@H](CC(C)C)C(=O)O` [N-Acetyl-L-leucine] (20 µM), the “fold change of Putrescine concentration” value is 1.01. The figure for `CC(C)CN(C[C@@H](O)[C@H](Cc1ccccc1)NC(=O)O[C@H]1CO[C@H]2OCC[C@H]21)S(=O)(=O)c1ccc(N)cc1` [Darunavir] (20 µM) is 0.998; for `CN1CCc2cccc3c2[C@H]1Cc1ccc(O)c(O)c1-3` [R(-) Apomorphine hydrochloride hemihydrate] (20 µM) it is 0.978; for `CC(=O)OCC(=O)[C@@]1(O)[C@H](C)C[C@H]2[C@@H]3CCC4=CC(=O)C=C[C@]4(C)[C@@]3(F)[C@@H](O)C[C@@]21C` [Dexamethasone acetate] (20 µM) it is 1.02. Next, `CN(C)CCC(c1ccc(Br)cc1)c1ccccn1` (centres undefined) [Brompheniramine maleate] (20 µM): 0.943; `C#C[C@]1(O)CC[C@H]2[C@@H]3CCC4=C(CCC(=O)C4)[C@H]3CC[C@@]21C` [Norethynodrel] (20 µM): 1.03; `CN1CCN(CCCN2c3ccccc3Sc3ccc(S(=O)(=O)N(C)C)cc32)CC1` [Thioproperazine dimesylate] (20 µM): 0.976. The figure for `CCN1/C(=C/C=C/C=C/c2sc3ccccc3[n+]2CC)Sc2ccccc21` [Dithiazanine iodide] (20 µM) is 1.01; for `O=C(O)/C=C/c1ccc(Cn2ccnc2)cc1` [Ozagrel hydrochloride] (20 µM) it is 0.993; for `C=CCOc1ccc(CC(=O)O)cc1Cl` [Alclofenac] (20 µM) it is 0.974.

Turning to `CCCCc1nc(Cl)c(CO)n1Cc1ccc(-c2ccccc2-c2nnn[nH]2)cc1` [Losartan] (20 µM), the “fold change of Putrescine concentration” value was 1.04.

Source of the values: the supplement of paper PMC12494721.
